Measured values reported in PubChem BioAssay AID595 (National Center for Advancing Translational Sciences (NCATS), 2007).
Hit rate of the full screen: of about 71,000 compounds, about 310 (0.44%) were called active. Roughly 5% stayed inconclusive and do not appear here. Calls follow the shape of the dose curve; as a rule, active = well fitted curve in either direction with a large enough effect; inconclusive = small, poorly fitted or top-dose-only effect, or another doubt; inactive = flat fitted curve, though single readings scatter. Only a selection was taken, and actives are over-represented in it overall.

system: Hsp90 C-terminal peptide / TPR2A (Hop) interaction, human; experiment: qHTS Assay for Disrupters of an Hsp90 Co-Chaperone Interaction; details: AlphaScreen TPR2A-His6 binding biotin-Hsp90 C-terminal peptide; series mostly up to 57 µM
Text: NIH Chemical Genomics Center [NCGC]
NIH Molecular Libraries Screening Centers Network [MLSCN]
Hsp90 (heat shock protein 90) is the essential molecular chaperone and it accounts for 1-2% of all cytosolic proteins and is critical for the activity of diverse cellular proteins that are involved in a variety of cellular processes, including development, cell cycle, and steroid hormone signaling. Its client proteins include signaling kinases such as IGF1R, Akt, v-Src, Raf-1; regulators of cell survival such as Bcr-Abl; and transcription factors such as mutated p53, estrogen and progesterone receptors. Hsp90 has emerged as an important target for cancer treatment due to its essential role in maintaining transformation and regulating the function of oncogenic signaling proteins.
The in vivo function of Hsp90 is regulated by the binding and hydrolysis of ATP at its N-terminal. Geldanamycin binds to ATP site and inhibit Hsp90 function. Geldanamycin and its analogues are under clinical trials in cancer patients.
This domain contains the binding site for tetratricopeptide repeat (TPR) domains on HOP (Hsp Organizing Protein). TPR is a structural motif used by a significant number of cochaperones by which the in vivo function of Hsp90 is regulated. TPR2A on HOP binds specifically to MEEVD motif of the C-terminal of Hsp90.
A homogeneous AlphaScreen is developed to assess the interaction between TPR2A and MEEVD motif of the C-terminal of Hsp90 by using the isolated TPR2A domain and a synthesized 20mer Hsp90 C terminal peptide. AlphaScreen is two bead-based proximity-dependent chemical energy transfer luminescent assay platform. TPR2A-His-6 and biotinylated Hsp90 C terminal peptide will bring streptavidin donor beads and nickel chelate acceptor beads to a proximity range (less than 200 nm), and subsequently lead a chemical luminescent reaction upon exciting donor beads with 680 nm laser. Inhibition of TPR2A and MEEVD motif interaction by small molecules could attenuate or abolish this chemical luminescent reaction.
Counter screening: Biotinylated-His-6 (PerkinElmer) can be utilized as a counter screen, as it serves as a linker to bring streptavidin beads and nickel chelate beads together. The counter screen can exclude alpha screen platform false positives due to small molecules being metal chelators, biotin analogues and imidazole analogues, or due to interfering with oxygen release from donor beads. Such an assay should be utilized to qualify any activity observed in this screen.
NCGC Assay Protocol Summary:
The assay was performed on 1536-well white plate (untreated solid bottom). Liquids were dispensed by 1536-well plate washer (Kalypsys, San Diego, CA). Plates were read on EnVision (PerkinElmer, Boston, MA).TPR2A-His6 was produced using a bacteria expression system and purified using a well developed method (Ghosh et al., 2000). Hsp90 C terminal 20-mer peptide with or without an N-terminal biotin group are synthesized using automated solid phase synthesis by the Yale Keck facility. The composition of assay buffer was (in mM) 25 HEPES, 100 KCl, 2 MgCl2 and 2 DTT; 0.1% BSA and 0.01% Tween-20. TPR2A-His6 binding to biotin-Hsp90 will bring streptavidin donor beads and nickel chelate acceptor beads (PerkinElmer) together and can be measured by Alpha reading by EnVision (PerkinElmer). Free Hsp90 blocks biotin-Hsp90 binding to TPR2 and serves as a positive control in the current asssay.
The assay was performed at room temperature. All compounds were screened as titrations from […] to 46 uM final concentration. The assay was performed in 1536-well format plates (untreated white solid bottom, Corning Inc.) as follows:
Sequence,Parameter,Value,Description
1,Reagent,3 uL TPR2A-His6,Final concentration was 5nM
2,Compound,23 nL,Final titration was from 0.7 nM to 46 uM
3,Time,15 minutes,Room temperature
4,Reagent,1 uL biotin-Hsp90,With and without free Hsp90. Final concentration was 10 nM for biotin-Hsp90 and 10uM for free Hsp90.
5,Time,1 hour,Room temperature
[…]
% is scaled to controls: 0 for no effect and ±100 for the full control effect.

| Compound | activity change, negative = inhibition |
| --- | --- |
| c1ccc(Oc2ccccc2)cc1 | inactive |
| COC(=O)[C@@H]1[C@H]2C[C@H]3c4[nH]c5cc(OC)ccc5c4CCN3C[C@@H]2C[C@@H](OC(=O)c2cc(OC)c(OC)c(OC)c2)[C@@H]1OC | inactive |
| O/N=C1\CC2(Cc3nonc31)OCCO2 | inactive |
| CCOC(=O)c1nc(N)sc1C(=O)OCC | inactive |
| CC1=C(C(=O)Nc2ccccc2)C(c2cccs2)C(C#N)=C(SCC#N)N1 (stereo not given) | inactive |
| NS(=O)(=O)c1ccc(NS(=O)(=O)/C=C/c2ccccc2)cc1 | inactive |
| Cc1cccc(CNc2cc(-c3ccccc3Cl)ncn2)c1 | inactive |
| O=c1cc(-c2ccc(O)c(O)c2)oc2cccc(O)c12 | inactive |
| CS(=O)(=O)N1CCC2(CC1)CN(Cc1ccccc1)C2 | inactive |
| C[C@@H]1C[C@H]2[C@@H]3C[C@H](F)C4=CC(=O)C=C[C@@]4(C)[C@]3(F)[C@H](O)C[C@]2(C)[C@@]1(O)C(=O)CO | inactive |
| Cc1c(O)c(Br)c(C)c(O)c1Br (tested in a mixture with another compound) | -3.86% [at 11 µM] (inactive) |
| O=C(NCCc1ccco1)c1nn(Cc2ccccc2)c(=O)c2ccccc12 | inactive |
| O=c1c(-c2cccs2)nc2cnc(Oc3ccccc3)nc2n1-c1ccccc1 | inactive |
| Cc1ccnc(NC(=O)c2ccc(NC(=O)c3ccco3)cc2)c1 | inactive |
| CN1CCN(S(=O)(=O)c2ccc3[nH]cc(C(=O)O)c(=O)c3c2)CC1 | inactive |
| CCOC(=O)c1[nH]cnc1C(=O)NC1CCCCC1 | inactive |
| Oc1ccccc1CNCc1ccccc1O | -2.03% [at 11 µM] (inactive) |
| O=S(=O)(c1ccccc1)N1CCC2(CC1)CN(Cc1nccs1)C2 | inactive |
| O=C(O)C1CCN(c2ncnc3ccc(-c4ccccc4C(F)(F)F)cc23)CC1 | inactive |
| O=C(c1ccco1)N1CCC2(CC1)CN(c1ncccn1)C2 | inactive |
| CCn1ccnc1C[C@@H]1COc2ccccc2O1 | inactive |
| CCCn1c(-c2ccc(F)cc2)nc2c(NCC3CCCN3CC)nc(C)nc21 (stereo not given) | inactive |
| COc1cccc(N2C(=O)C3CCCN3C2c2ccc(F)cc2)c1 (stereo not given) | inactive |
| Cc1nc2cnc(Oc3cccc(Cl)c3)nc2n(C2CC2)c1=O | inactive |
| CO[C@@H]1/C=C\O[C@]2(C)Oc3c(C)c(O)c4c(O)c(c(CN(C)C)c(O)c4c3C2=O)NC(=O)/C(C)=C\C=C[C@@H](C)[C@@H](O)[C@H](C)[C@@H](O)[C@H](C)[C@H](OC(C)=O)[C@@H]1C | -3.79% [at 11 µM] (inactive) |
| CCNc1ncc2ncc(=O)n(CCc3ccccc3)c2n1 | inactive |
| CCOC(=O)N1CCN(C(=O)c2cc3c(ccc4ccccc43)oc2=O)CC1 | inactive |
| NC1(C(=O)OCc2ccccc2)CCCC1 | -2.78% [at 11 µM] (inactive) |
| CCOC(=O)N1CCN(Cc2nc3c(c(=O)n(C)c(=O)n3C)n2Cc2ccccc2)CC1 | inactive |
| O=C(Nc1c[nH]c(=O)[nH]c1=O)Oc1ccccc1 | 1.58% [at 11 µM] (inactive) |
